PubChem BioAssay (NCI)
Several values for one entry are separate records, joined by “and”; a condition that tells them apart may be missing. Equal values may be shown once. Compounds without any hit were thinned out: in the full panel of roughly 79,000, 15% have a hit. Unmarked numbers belong to inactive results. Activity calls are given as the source filed them. Rule as the data show it: active = growth inhibition above about 70%; inactive = the rest.

Test: NCI Yeast Anticancer Drug Screen. Data for the sgs1 mgt1 strain (AID 161);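 also: 0% = growth of cultures given vehicle only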
Settings: S. cerevisiae sgs1 mgt1 strain, active compounds read high
Method: Growth inhibition of yeast strains with defined genetic alterations is measured as a screen for potential anti-cancer activity. Selected strains with alterations in DNA damage repair or cell cycle control were exposed to compounds and growth inhibition was measured relative to vehicle treated controls. The strain used in this assay is sgs1 mgt1

[1] = at 5.0 µM (retest, dose inferred, filed as 0.5)
[2] = at 50.0 µM (retest, dose inferred, filed as 5.0)

Structure (SMILES)	growth inhibition [1]	growth inhibition [2]	growth inhibition (at 50.0 µM)
Cc1nc([N+](=O)[O-])c(Sc2nncc(-c3ccccc3)n2)n1C	7%	28%	95% (active)
CCc1oc2ccccc2c1C(=O)c1cc(Br)c(O)c(Br)c1	8%	99% (active)	99.2% (active)
COc1ccc2c(c1OC)OCC(CN(C)C)C2=O (configuration not stated)	23%	98% (active)	99% (active)
O=C(c1ccccc1)c1cc2ccccc2oc1=O	1%	63%	60.5%
CC(C)=C1C=C2CC[C@@H]3[C@](C)(CCC[C@@]3(C)C(=O)O)[C@H]2CC1	2%	95% (active)	91% (active)
Cc1onc(-c2ccccc2)c1C(=O)N/N=C/c1cc(Cl)cc(Cl)c1O	93% (active)	98% (active)	90.8% (active)
CC[n+]1ccc(Nc2ccc(NC(=O)c3ccc(Nc4cc[n+](CC)c5ccc([N+](=O)[O-])cc45)cc3)cc2)cc1	84% (active)	98% (active)	99.5% (active)
Cc1ccc(NC(=S)C#N)cc1Cl	41%	60%	77.3% (active)
O=C(c1ccc(O)c(Br)c1)c1ccc(O)c(Br)c1	44%	99% (active)	64.4%
Oc1ccc(Cc2cccc(Cl)c2)c(O)c1	-4%	97% (active)	
CCCCCCCCCCCCCCCCCC1=NCCCN1CCO	14%	8%	40%
CC1=CC[C@@H]2[C@@H](CC[C@@]2(C)O)C(C)(C)[C@H]1CC[C@@H]1[C@@]2(C)CC[C@@H](O)C(C)(C)O[C@@H]2CC[C@]1(C)O	4%	70% (active)	77.5% (active)
O=C(c1ccccc1)c1ccc(O)c2ncccc12	10%	99% (active)	99% (active)
CN(C)CC1CC(=O)C(CN(C)C)CC1=O (configuration not stated)			-10.1% and -21.7%
CCOC(=O)C(=Cc1ccco1)C(=O)OCC			7.75% and -0.5%
C=CCC1=C(C)C(OC(=O)C=C(C)C)CC1=O (configuration not stated)			-6.15% and -6%
O=C(NC(=O)c1ccccc1)NC(=O)c1ccccc1			-3.35% and 1.1%
